Source: PubChem
aDG glyco act = alpha-DG glycosylation activation. Pro5-aDG cells, alpha-DG glycosylation AlphaScreen (IIH6); 0% Pro5, 100% B10-LARGE cell signal. activation, % at 10 µM. 360,000 tested, 0.22% active;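 active means activation of at least 8% versus controls, or a plate z-score of at least 8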;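 further: Pro5 are CHO cells carrying HIG-tagged alpha-DG that lacks glycosylation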
FAS-TE inh = inhibitors of human fatty acid synthase thioesterase domain; inhibition, % at 15 µM; AID 602261; 360,000 tested, 0.67% active; recombinant FAS-TE, OMFH fluorogenic substrate, fluorescence endpoint; P49327;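 active means compounds whose normalised, plate-corrected inhibition of enzyme fluorescence in the single-dose primary screen is 50% or more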
Target sequence (P49327 whole entry, looked up, the tested form may be a part): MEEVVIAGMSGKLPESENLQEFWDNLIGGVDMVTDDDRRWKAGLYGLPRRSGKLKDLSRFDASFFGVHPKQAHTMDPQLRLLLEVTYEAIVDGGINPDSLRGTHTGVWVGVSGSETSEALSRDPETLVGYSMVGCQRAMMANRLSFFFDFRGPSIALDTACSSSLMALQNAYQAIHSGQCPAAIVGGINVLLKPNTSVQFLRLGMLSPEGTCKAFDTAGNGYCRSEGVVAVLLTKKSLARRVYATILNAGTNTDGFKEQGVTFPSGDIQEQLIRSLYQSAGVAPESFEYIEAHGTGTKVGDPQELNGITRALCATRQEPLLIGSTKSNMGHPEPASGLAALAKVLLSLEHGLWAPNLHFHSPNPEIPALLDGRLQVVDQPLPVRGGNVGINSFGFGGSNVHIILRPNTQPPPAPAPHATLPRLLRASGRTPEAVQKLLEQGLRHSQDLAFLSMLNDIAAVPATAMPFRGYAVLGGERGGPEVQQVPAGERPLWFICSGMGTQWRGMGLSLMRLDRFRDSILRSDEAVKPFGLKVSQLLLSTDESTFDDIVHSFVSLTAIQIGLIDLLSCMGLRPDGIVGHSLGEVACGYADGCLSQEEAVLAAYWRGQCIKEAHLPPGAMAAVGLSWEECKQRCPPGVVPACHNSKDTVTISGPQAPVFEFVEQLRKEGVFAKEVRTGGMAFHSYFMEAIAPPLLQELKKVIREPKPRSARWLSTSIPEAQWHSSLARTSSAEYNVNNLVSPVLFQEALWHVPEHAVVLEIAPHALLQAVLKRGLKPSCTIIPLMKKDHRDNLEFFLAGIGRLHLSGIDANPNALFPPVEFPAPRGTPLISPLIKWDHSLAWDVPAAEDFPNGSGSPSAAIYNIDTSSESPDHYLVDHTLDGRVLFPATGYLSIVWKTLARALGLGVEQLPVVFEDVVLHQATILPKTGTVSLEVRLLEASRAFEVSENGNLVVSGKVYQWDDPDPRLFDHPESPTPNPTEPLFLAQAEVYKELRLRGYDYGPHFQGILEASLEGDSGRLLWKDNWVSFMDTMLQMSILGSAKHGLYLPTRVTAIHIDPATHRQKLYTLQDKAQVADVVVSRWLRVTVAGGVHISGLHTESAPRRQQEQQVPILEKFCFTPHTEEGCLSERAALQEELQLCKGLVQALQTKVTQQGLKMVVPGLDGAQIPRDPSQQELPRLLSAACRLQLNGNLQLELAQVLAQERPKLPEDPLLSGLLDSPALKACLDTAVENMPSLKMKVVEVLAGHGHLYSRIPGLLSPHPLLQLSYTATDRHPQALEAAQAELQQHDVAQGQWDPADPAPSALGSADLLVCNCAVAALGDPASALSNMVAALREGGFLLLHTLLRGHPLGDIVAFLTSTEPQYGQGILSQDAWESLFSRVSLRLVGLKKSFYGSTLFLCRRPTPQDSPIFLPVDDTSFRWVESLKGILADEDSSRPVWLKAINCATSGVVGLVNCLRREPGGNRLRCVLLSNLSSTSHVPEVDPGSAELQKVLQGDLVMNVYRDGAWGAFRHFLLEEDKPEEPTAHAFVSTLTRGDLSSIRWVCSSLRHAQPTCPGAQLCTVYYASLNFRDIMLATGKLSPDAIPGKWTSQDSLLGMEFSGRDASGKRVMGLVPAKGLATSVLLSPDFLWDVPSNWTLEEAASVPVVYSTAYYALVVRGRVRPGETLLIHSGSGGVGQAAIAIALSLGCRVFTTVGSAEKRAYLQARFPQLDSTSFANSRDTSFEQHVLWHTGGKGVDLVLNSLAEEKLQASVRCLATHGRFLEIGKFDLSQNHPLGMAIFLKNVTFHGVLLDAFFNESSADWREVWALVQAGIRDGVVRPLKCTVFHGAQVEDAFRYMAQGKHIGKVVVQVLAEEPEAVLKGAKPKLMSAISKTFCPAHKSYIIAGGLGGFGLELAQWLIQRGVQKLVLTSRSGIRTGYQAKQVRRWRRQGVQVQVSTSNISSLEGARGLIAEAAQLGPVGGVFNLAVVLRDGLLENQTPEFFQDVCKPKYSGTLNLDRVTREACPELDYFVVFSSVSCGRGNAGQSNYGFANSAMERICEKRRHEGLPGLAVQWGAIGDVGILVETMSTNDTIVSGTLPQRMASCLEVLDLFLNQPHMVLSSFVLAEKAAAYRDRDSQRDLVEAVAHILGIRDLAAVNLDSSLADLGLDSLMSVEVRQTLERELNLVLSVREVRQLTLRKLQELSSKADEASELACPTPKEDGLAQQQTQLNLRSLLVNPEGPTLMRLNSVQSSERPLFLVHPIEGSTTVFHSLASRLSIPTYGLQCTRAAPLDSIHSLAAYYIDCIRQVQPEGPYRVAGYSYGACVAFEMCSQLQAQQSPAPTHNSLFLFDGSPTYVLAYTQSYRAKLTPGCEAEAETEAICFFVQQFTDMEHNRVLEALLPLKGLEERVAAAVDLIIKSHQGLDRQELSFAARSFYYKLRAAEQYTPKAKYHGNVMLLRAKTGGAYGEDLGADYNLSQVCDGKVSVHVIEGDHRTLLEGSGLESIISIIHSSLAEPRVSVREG
GC-A act = GC-A (human) enzyme activation | P16066 | HEK293 GC-A cells, cGMP TR-FRET, EC30 ANP; 0% at EC30 ANP, 100% saturating ANP | activation, % at 10 µM | 370,000 tested, 0.14% active | AID 1671463; in the data active means activation above about 40%
GC-B act = GC-B (human) receptor activation | P20594 | HEK293-GC-B cells, CNP EC30, cGMP TR-FRET; 0% at EC30 CNP, 100% saturating CNP | activation, % at 10 µM | 370,000 tested, 0.11% active | AID 1920062;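 active means activation at 10 µM reaching about 35% in either raw or pattern-adjusted values, limit read from the data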
FAS-TE inh conf = confirmation of human fatty acid synthase thioesterase inhibitors; shares compounds with FAS-TE inh; recombinant FAS-TE, OMFH fluorogenic substrate, fluorescence; inhibition, % at 15 µM; 2,300 tested, 45% active; AID 624325;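 active means compounds inhibiting the enzyme by at least 50% at 15 µM in any one of the replicates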
Each line names hits and unclear results; the compound was inactive in the other large screens (follow-up assays come after a bar, where shown). Compounds with a hit are over-represented: about 1.1% of the library has one in this group of screens.

CN(C)C(=O)N1CCN(C(=O)[C@H](CCc2ccccc2)NC(=O)[C@H]2O[C@@H](n3cnc4c(N)ncnc43)[C@H](O)[C@@H]2O)CC1	none (no result: aDG glyco act, FAS-TE inh)
COC(=O)c1sc2ccccc2c1NC(=O)c1ccc(S(=O)(=O)N2CCCC(C)C2)cc1 (stereo not drawn)	FAS-TE inh 52 | FAS-TE inh conf inactive
CC(C)COc1ccc(-c2nn(-c3ccccc3)cc2/C=C2/SC(=S)N(CC(=O)O)C2=O)cc1	FAS-TE inh 78.5 | FAS-TE inh conf inactive
CC(C)(C)c1ccc(/C=N/NC(=S)NC2CCCCC2)cc1	FAS-TE inh 52.7 | FAS-TE inh conf 44.6
COC(=O)N/N=C(\C)c1ccc(OC(F)F)cc1	none
Cc1nn(C)cc1C(C(=O)NC1CCCCC1)N(C(=O)Cc1cccs1)c1ccc(C(C)C)cc1 (stereo not drawn)	FAS-TE inh 60.9 | FAS-TE inh conf 59.3
Cc1ccc(-c2nc3cnccn3c2Nc2ccc3c(c2)OCCO3)o1	none
CC1CCCN(CCCNS(=O)(=O)c2cc3c(cc2Br)CCN3C(=O)C2CC2)C1 (stereo not drawn)	none (no result: aDG glyco act, FAS-TE inh)
COc1ccc(CNC(=O)c2cc(C3CC3)nc3c2cnn3C(C)C)cc1OC	none
CCC[C@H]1[C@@H](NCc2ccccc2)CC[C@@]23CCCN2C(=O)CCC[C@@H]13	none (no result: aDG glyco act, FAS-TE inh)
COC(=O)c1sc2ccccc2c1NC(=O)c1ccc(S(=O)(=O)N2CCC(C)CC2)cc1	none
CCCCOCCCNC(=O)C[C@H]1C[C@@]2(C(=O)OC)C(=C[C@H](C(C)(C)C)O[C@@H]2C)N(Cc2cccc3ccccc23)C1=O	none (no result: aDG glyco act, FAS-TE inh)
COc1cc(OC)c(N2CC(C(=O)NCCC3=CCCCC3)CC2=O)cc1Cl (stereo not drawn)	FAS-TE inh 61 | FAS-TE inh conf 67
CCOc1cc(C(=O)OCC(=O)Nc2c(C)cccc2C)ccc1OCC(=O)N1CCOCC1	none
Cc1ccc(C(=O)NCCNc2ncc(C(F)(F)F)cc2Cl)cc1[N+](=O)[O-]	FAS-TE inh 55.4 | FAS-TE inh conf 60.2
O=C(Nc1cccc(C(F)(F)F)c1)c1cccnc1NCCc1ccccc1	FAS-TE inh 53 | FAS-TE inh conf inactive
Cn1c(/C=C/N(Cc2ccccc2)c2ccccc2)c([N+](=O)[O-])c(=O)n(C)c1=O	FAS-TE inh 57 | FAS-TE inh conf 47
O[C@H]1C[C@H](c2ccc(Cl)cc2)N(CC2CCCCC2)C[C@@H]1n1cc(C2CC2)nn1	FAS-TE inh 58.7 | FAS-TE inh conf 55.9
C[C@@]12C(=O)Nc3cc(F)ccc3C(=O)N1[C@H]1c3ccccc3OC[C@@H]1[C@@H]2c1ccccc1	FAS-TE inh 69 (no result: GC-A act, GC-B act) | FAS-TE inh conf 48
COc1cc2cc(CN(Cc3cccs3)C(=S)Nc3ccc(C)cc3)c(=O)[nH]c2cc1OC	FAS-TE inh 76 | FAS-TE inh conf inactive
Cc1ccc(NC(=O)/C(=C/C=C/c2ccccc2)NC(=O)c2ccccc2)cc1	FAS-TE inh 63 | FAS-TE inh conf inactive
COc1cc2c(cc1OC)C(=O)N1[C@H]3c4cc(C)ccc4OC[C@@H]3[C@H](c3ccccc3)[C@]1(C)C(=O)N2	FAS-TE inh 64 | FAS-TE inh conf inactive
COC(=O)c1cc2c(c3c4cc(C)ccc4n(S(=O)(=O)c4ccc(OC)cc4)c13)C(=O)N(Cc1ccc(C(F)(F)F)cc1)C2	none (no result: aDG glyco act, FAS-TE inh)
COc1ccc(-c2nnc(SCC(=O)Nc3ccc(S(=O)(=O)Nc4nccs4)cc3)n2-c2ccc(OC)cc2)cc1	none (no result: aDG glyco act, FAS-TE inh)
COc1cc2c(cc1OC)C(=O)N1[C@H]3c4cc(Cl)ccc4OC[C@@H]3[C@H](c3ccccc3)[C@]1(C)C(=O)N2	FAS-TE inh 86 | FAS-TE inh conf inactive
CCOc1cc(/C=C(\C#N)C(=O)Nc2cccc(C(=O)O)c2)ccc1OCc1ccccc1Cl	none
COc1ccc2c(c1)CNC2CS(=O)(=O)NCc1ccccc1 (stereo not drawn)	none (no result: aDG glyco act, FAS-TE inh)
NC(=O)[C@@H]1CCCN1C(=O)[C@H](CCc1ccccc1)NC(=O)[C@H]1O[C@@H](n2cnc3c(N)ncnc32)[C@H](O)[C@@H]1O	none (no result: aDG glyco act, FAS-TE inh)
O=S1(=O)c2ccc(Br)cc2OC[C@H](Cc2ccccc2)N1Cc1cn(CCC2OCCO2)nn1	none (no result: aDG glyco act, FAS-TE inh)
O=C(Nc1cccc(Cl)c1)OC1CCC12CCC(c1ccccc1)CC2 (stereo not drawn)	none (no result: aDG glyco act, FAS-TE inh)
CCN(CC)CCN(Cc1cc2cc(C)cc(C)c2[nH]c1=O)C(=S)NCc1ccco1	none
Cn1nnnc1Sc1ncnc2scc(-c3cnc(N)nc3)c12	none (no result: aDG glyco act, FAS-TE inh)
CCCCOCCCNC(=O)C[C@H]1C[C@@]2(C(=O)OC)C(=C[C@H](C3CCCC3)O[C@@H]2C)N(CCc2ccc(OC)c(OC)c2)C1=O	none (no result: aDG glyco act, FAS-TE inh)
C[C@@H]1CCN(C2CC2)S(=O)(=O)c2ccc(N3CC[C@H](N(C)C)C3)cc2O1	none (no result: aDG glyco act, FAS-TE inh)
O=C1C(=Cc2cn(-c3ccccc3)nc2-c2ccc(OCc3ccccc3)cc2)SC(=S)N1CCS(=O)(=O)O	FAS-TE inh 71.2 | FAS-TE inh conf inactive
COC(=O)CSc1nnc(-c2ccccc2OC)o1	none
Cc1ccc2c(c1)[C@H]1[C@H](CO2)[C@H](c2ccccc2)[C@]2(C)C(=O)Nc3cc(Cl)ccc3C(=O)N12	FAS-TE inh 93 (no result: GC-A act, GC-B act) | FAS-TE inh conf inactive
CC(C)[C@H](NC(=O)OC(C)(C)C)c1nnc(S(=O)(=O)Cc2c(F)cccc2Cl)o1	FAS-TE inh 83.2 | FAS-TE inh conf 81.7
CC[C@@H](C)[C@H](NC(=O)OCc1ccccc1)c1nnc([C@@H](NC(=O)OCc2ccccc2)[C@@H](C)CC)o1	none
CCCCCOC(=O)C1=C(C)NC(=O)NC1c1ccc([N+](=O)[O-])cc1 (stereo not drawn)	FAS-TE inh 57.9 | FAS-TE inh conf 57.3
CC(NC(=O)c1cc([N+](=O)[O-])cc([N+](=O)[O-])c1)c1ccc(-n2ccnc2)cc1 (stereo not drawn)	FAS-TE inh 59 | FAS-TE inh conf 72
Cc1cccc(COC[C@H](CC(C)C)N2CCN(C(=O)c3ccc(C(C)(C)C)cc3)CCC2=O)c1	FAS-TE inh 54 | FAS-TE inh conf 45
COC(=O)[C@]12C[C@H](CC(=O)NCCCCc3ccccc3)C(=O)N(Cc3cccc4ccccc34)C1=C[C@H](C(C)C)O[C@@H]2C1CC1	none (no result: aDG glyco act, FAS-TE inh)
O=[N+]([O-])c1ccc(S(=O)(=O)NN=Cc2ccc3c(c2)OCO3)cc1	FAS-TE inh 64.4 | FAS-TE inh conf 72.3
COc1ccccc1C(=O)NC1CCCCN(Cc2ccc(Cl)cc2)C1=O (stereo not drawn)	none (no result: aDG glyco act, FAS-TE inh)
Cc1cccc(Nc2c(-c3ccc(O)cc3)nc3ncccn23)c1	none
O=C(Nn1c(-c2ccc(Br)cc2)nc2ccccc2c1=O)c1ccc([N+](=O)[O-])cc1	FAS-TE inh 65 | FAS-TE inh conf 45
O=c1oc(-c2ccc(Cl)cc2[N+](=O)[O-])nc2ccccc12	FAS-TE inh 62 | FAS-TE inh conf inactive
Fc1nc(F)c(F)c(NCCCNc2c(F)c(F)nc(F)c2F)c1F	FAS-TE inh 55.0 | FAS-TE inh conf 57.4
CCc1ccc(/C=C/c2c([N+](=O)[O-])c(=O)n(C)c(=O)n2C)cc1	none
